# Measured values published in PubChem BioAssay AID1117264 (The Scripps Research Institute Molecular Screening Center, 2014).
# The whole screen tested about 89,000 compounds, of which about 440 (0.49%) were called active. The entries come from a sample that favours actives as a whole. Values without a mark were called inactive.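 The calls were made as follows: active = inhibition above the mean inhibition across all screened compounds plus 3 SD (cut at about 11% in these data); inactive = the rest.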
# Target: RNA-editing ligase 1, mitochondrial (Trypanosoma brucei brucei) (UniProt P86926)
# Test: TbREL1 RNA ligase inhibitors, primary screen, biochemical, FRET fluorescence (AID 1117264);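 also: 0% = plate median of test wells and 100% = NSC42067 control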
# Settings: TbREL1 RNA ligation, at 9.66 µM, active compounds read high
# Sequence of RNA-editing ligase 1, mitochondrial (Trypanosoma brucei brucei) (P86926 whole entry, looked up): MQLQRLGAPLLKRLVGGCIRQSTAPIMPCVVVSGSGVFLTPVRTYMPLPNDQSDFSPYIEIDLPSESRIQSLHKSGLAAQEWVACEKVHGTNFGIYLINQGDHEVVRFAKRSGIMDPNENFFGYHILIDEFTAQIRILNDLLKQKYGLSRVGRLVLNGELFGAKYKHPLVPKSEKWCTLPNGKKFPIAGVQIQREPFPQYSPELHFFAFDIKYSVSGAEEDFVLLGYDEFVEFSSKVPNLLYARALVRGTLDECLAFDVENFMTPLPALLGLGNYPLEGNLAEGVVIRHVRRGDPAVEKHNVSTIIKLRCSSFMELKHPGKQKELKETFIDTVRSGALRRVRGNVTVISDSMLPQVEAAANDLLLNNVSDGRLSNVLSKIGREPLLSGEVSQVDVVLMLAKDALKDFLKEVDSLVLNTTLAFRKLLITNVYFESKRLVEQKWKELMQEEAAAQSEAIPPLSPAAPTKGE
row,SMILES,inhibition
1,O=C(Cn1nnc(N2CCCCC2)n1)c1ccc(Cl)c(Cl)c1,2.76%
2,CC1(C)CC(N2CCN(C(c3ccccc3)c3ccccc3)CC2)=CC(=[N+]2CCCCC2)C1,20.5% (active)
3,N#Cc1ccc(C2N=C(c3ccccc3)NO2)cc1 (centres undefined),9.48%
4,Cc1cccc(NC(=S)NC23CN4CN(CN(C4)C2)C3)c1,-3.73%
5,O=C(NCc1ccccc1)C1c2ccccc2OCC(=O)N1C1CC1 (centres undefined),4.12%
6,O=c1[nH]c(=O)c2nc3ccccc3nc2[nH]1,-0.15%
7,CC(C)C[C@H]1CN=C(Nc2ccccc2)N1CC1CCCCC1,4.52%
8,Cc1cc(C)c(OCC(=O)N(Cc2cccs2)C2CCS(=O)(=O)C2)c(C)c1 (centres undefined),2.35%
9,Nc1nc(Nc2ccccc2)nc(NCCO)c1[N+](=O)[O-],7.49%
10,COc1ccc(C(C(=O)Nc2c(C)cccc2C)N2CCN(c3ccc(C)cc3)CC2)cc1 (centres undefined),23.2% (active)
11,O=C(c1ccc(CN2CCOCC2)cc1)N1CCN(c2ccccc2F)CC1,-3.62%
12,O=C(NCc1ccccc1)[C@H]1CCCN1C(=O)[C@H]1CCCN1C(=O)N1CCOCC1,-0.82%
13,NC(=O)COC(=O)c1ccc2c(c1)C(=O)N(Cc1ccco1)C2=O,-0.09%
14,O=C1CCC/C=C\C[C@@H](CC(=O)N(CCO)Cc2ccccc2)C(=O)NCCO1,3.07%
15,CC(=O)Nc1ccc(NC(=O)CSC2=NS(=O)(=O)c3ccccc3N2)cc1,2.64%
16,Cc1ccc(Cn2c(C)c(C(=O)NCc3ccccc3C(F)(F)F)sc2=O)cc1,0.6%
17,COc1cccc(CNC(=O)CNS(=O)(=O)c2ccc3nc(C)sc3c2)c1OC,-4.98%
18,CC1(C)Cc2c(sc(NC(=O)C(=O)N3CCOCC3)c2C#N)CO1,-1.21%
19,O=C(Nn1cc(C(=O)N2CCN(c3ccccc3F)CC2)c2ccccc2c1=O)c1cnccn1,12.8% (active)
20,CC(C)NC(=O)C1(C)CCCCN1Cc1cccc(C(F)(F)F)c1 (centres undefined),-3.05%
21,CCNC(=O)N1CCCC(C(=O)c2ccc(-c3ccccc3)cc2)C1 (centres undefined),-3.04%
22,COc1ccc(Br)c(Cn2c(C)c(C(=O)NCc3cccs3)sc2=O)c1,2.25%
23,Cc1cc(C)cc(NC(=O)NC2CCCCCCC2)c1,4.83%
24,CCNc1nc(Oc2ccc(C(=O)OC)cc2)nc(N2CCOCC2)n1,3.37%
